SMILES strings stand for the structures. Results filed as inconclusive are left out. Calls of active or inactive are those of the source. Calls come from the whole dose curve; as a rule, active = well fitted inhibition curve with a large enough effect; inconclusive = small, poorly fitted or top-dose-only effect; inactive = no such curve, though single readings can be large or run the other way.
% is set by controls: 0 for no effect and ±100 for the full control effect; potency is the fitted concentration of half-maximal effect.

Cytochrome P450 2D6 (Homo sapiens), sequence (P10635 whole entry, looked up): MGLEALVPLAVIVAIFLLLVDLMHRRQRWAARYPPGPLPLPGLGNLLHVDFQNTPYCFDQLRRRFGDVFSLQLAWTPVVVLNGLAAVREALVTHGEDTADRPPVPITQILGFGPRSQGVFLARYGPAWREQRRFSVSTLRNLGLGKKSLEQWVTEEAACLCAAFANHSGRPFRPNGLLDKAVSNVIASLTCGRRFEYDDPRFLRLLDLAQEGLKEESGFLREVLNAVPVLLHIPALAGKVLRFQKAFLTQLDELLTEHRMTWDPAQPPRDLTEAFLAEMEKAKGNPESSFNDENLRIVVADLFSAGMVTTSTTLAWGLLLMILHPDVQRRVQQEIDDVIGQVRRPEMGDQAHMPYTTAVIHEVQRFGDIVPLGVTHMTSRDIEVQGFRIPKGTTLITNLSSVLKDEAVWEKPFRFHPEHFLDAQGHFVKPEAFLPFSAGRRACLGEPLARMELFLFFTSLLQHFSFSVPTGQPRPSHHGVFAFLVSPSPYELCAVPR

The target of this assay is Cytochrome P450 2D6 (Homo sapiens) (UniProt P10635). The experiment in a line: qHTS Assay for Inhibitors and Substrates of Cytochrome P450 2D6 (AID 891).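 For activity change, negative = inhibition: luciferin methyl ether substrate demethylated by CYP2D6 with NADPH regeneration.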 Note: nearly all actives have a fitted effect of over 60% in size. As to conditions: recombinant CYP2D6, luciferin-ME EGE luminescence; series mostly up to 57.1 µM; activity change, negative = inhibition: at the top concentration. In outline:
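Human CYP2D6 (5 nM) with 30 uM Luciferin-ME EGE (at Km) in 100 mM KPO4, compound preincubated 10 min, then NADPH regeneration system for 60 min at room temperature. Luciferin read by luminescence; normalized to 1.43 uM quinidine.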
A general note: In qHTS, concentration-response curves come from the screen itself.
Turning to `CCCc1c(-c2ccc(O)cc2)nn(-c2ccc(O)cc2)c1-c1ccc(O)cc1`, the Potency was 39.8 µM (active).
With `CCCn1c(=O)c2[nH]c(C3CCCC3)nc2n(CCC)c1=O`, the “activity change, negative = inhibition” value was -3.54% (inactive).
`CCCCCCN(CCCCCC)C(=O)Cc1c(-c2ccc(F)cc2)[nH]c2ccccc12`: the “activity change, negative = inhibition” value was -1.8% (inactive).
Regarding `O=C(O)c1cc2cc(F)ccc2[nH]1`, the “activity change, negative = inhibition” value was 11.1% (inactive).
Same read-out and setting: next, `NC(N)=NC(N)=Nc1ccccc1`: -1.79% (inactive).
For the compound `C[C@H](NC(=O)/C(C#N)=C/c1ccc(O)c(O)c1)c1ccccc1`, the Potency result is “inactive”.
Consider `O=c1onc2cnc3ccccc3n12`, for which the “activity change, negative = inhibition” value was -2.38% (inactive).

Source of the values: PubChem BioAssay (NCATS).
